Test results published in PubChem BioAssay AID1745847 (National Center for Advancing Translational Sciences (NCATS), 2022).
In all, about 2,100 compounds went through this assay and about 670 (32%) were called active. Another 50% or so got no clear call; they are omitted. The call rests on the fitted dose curve; in most records, active means well fitted inhibition curve with a large enough effect; inconclusive means small, poorly fitted or top-dose-only effect; inactive means no such curve, though single readings can be large or run the other way. The list shows a part of the results.

Assay: CMV-Luciferase Counterscreen for Inhibitors of ATXN expression; further: nearly all actives have a fitted effect of over 55% in size
Conditions: HEK-293 CMV-luciferase reporter, luminescence, 24 h; series mostly up to 57.5 µM
On the % scale 0 is the no-effect control and ±100 the full control effect; potency means the concentration at half of the fitted maximal effect.

Question: For `O=C(Nc1ccc(Cl)c(Cl)c1)c1cccc(S(=O)(=O)NCc2cccnc2)c1`, which Potency is on record?
Answer: Its Potency is 1.58 µM (active).

Question: Which Potency does the source give for `O=C(CN1CC(c2ccccc2)CC1=O)N/N=C/c1cc(Br)ccc1O` (stereo not drawn) here?
Answer: The Potency was 10 µM (active).

Question: With `CC(C)(O)C#Cc1ccc([C@@H]2C[C@H]3CN(c4ccccc4)C(=O)[C@]34CCCN24)s1` as the molecule, how does the Potency read?
Answer: Its Potency is “inactive”.

Question: With `CC1CCCN(c2ncnc3c2cnn3-c2ccc(Cl)cc2)C1` (stereo not drawn) as the molecule, how does the Potency read?
Answer: Its Potency is 22.4 µM (active).

Question: With `Cc1csc(NC(=O)COCC(=O)O)c1-c1nc2ccccc2s1` as the molecule, how does the Potency read?
Answer: Its Potency is “inactive”.

Question: Which Potency does the source give for `CCN(CC)S(=O)(=O)c1ccc(N/N=C/c2ccc(O)cc2O)nc1` here?
Answer: Its Potency is 1.26 µM (active).

Question: With `CCc1cc(-c2nnn(CCC3COCCO3)c2CC)ccc1-c1cn(CCc2c[nH]c3ccccc23)nn1` (stereo not drawn) as the molecule, how does the Potency read?
Answer: Its Potency is 4.47 µM (active).

Question: Which Potency does the source give for `COc1ccccc1-c1cc2nc(-c3ccccc3)cc(N3CCN(C(=O)c4ccoc4)CC3)n2n1` here?
Answer: The Potency was 7.94 µM (active).

Question: For `CC(C)(C)OC(=O)NNc1c2ccccc2nc2ccccc12`, which Potency is on record?
Answer: The Potency was 2.24 µM (active).

Question: Which Potency does the source give for `Cc1ccsc1/C=C/C1=Cc2c(sc(NC(=O)CSc3n[nH]c(N)n3)c2C#N)C(C)(C)C1` here?
Answer: Its Potency is “inactive”.

Question: Which Potency does the source give for `COc1ccc(/C(C)=N/NC(=O)c2cccc(S(=O)(=O)N3CCCC3)c2)c(O)c1` here?
Answer: The Potency was 3.98 µM (active).

Question: With `O=c1cnnc(N/N=C/c2ccccn2)[nH]1` as the molecule, how does the Potency read?
Answer: Its Potency is 1.41 µM (active).

Question: With `Cc1ccc(OCC(=O)N2CCN(c3nnc(-c4ccc(C)cc4)c4ccccc34)CC2)cc1` as the molecule, how does the Potency read?
Answer: Its Potency is 2.24 µM (active).

Question: Which Potency does the source give for `O=c1cc(Nc2ccc3c(c2)OCCO3)[nH]c(=O)n1-c1ccc(Br)cc1` here?
Answer: The Potency was “inactive”.

Question: With `Cc1nc2ccccc2n1-c1nc(-c2ccco2)cc(C(F)(F)F)n1` as the molecule, how does the Potency read?
Answer: Its Potency is “inactive”.

Question: Which Potency does the source give for `Clc1ccccc1C(c1ccccc1)(c1ccccc1)n1ccnc1` here?
Answer: The Potency was 3.16 µM (active).

Question: For `COCC(=O)OC/C(O)=C(\C#N)c1nc2ccccc2[nH]1`, which activity change, negative = inhibition is on record?
Answer: The activity change, negative = inhibition was -13.1% [at 11.4 µM] (inactive).

Question: Which Potency does the source give for `C[C@@H]1CN([C@H](C)CO)S(=O)(=O)c2ccc(-c3ccc(C#N)cc3)cc2O[C@H]1CN(C)C(=O)Nc1cc(F)ccc1F` here?
Answer: The Potency was 12.6 µM (active).

Question: Which Potency does the source give for `O=[N+]([O-])c1ccc(/C=N/N=C/c2ccc([N+](=O)[O-])o2)o1` here?
Answer: The Potency was 14.1 µM (active).

Question: Which activity change, negative = inhibition does the source give for `COc1cc(C#Cc2c(-c3cncn3C)n(C)c3ccc(-c4cnc(N5CCOCC5)nc4)cc23)cc(OC)c1` here?
Answer: The activity change, negative = inhibition was -19.7% [at 11.4 µM] (inactive).

Question: With `Oc1cccc(C(O)CNCc2ccc(-c3ccccc3)cc2)c1` (stereo not drawn) as the molecule, how does the Potency read?
Answer: Its Potency is “inactive”.

Question: For `Cc1ccc(C(=O)N/C(=C\c2ccc(-c3ccc(Cl)cc3)o2)C(=O)NCCCN(C)C)cc1`, which Potency is on record?
Answer: Its Potency is “inactive”.

Question: Which activity change, negative = inhibition does the source give for `CCOC(=O)c1ccc(N=c2sc(C(=O)OC)cc(=O)n2-c2ccc(C(=O)OCC)cc2)cc1` here?
Answer: The activity change, negative = inhibition was -3.07% [at 11.4 µM] (inactive).

Question: For `Cc1ccc(OCC(=O)c2cc(C)n(Cc3cccs3)c2C)c([N+](=O)[O-])n1`, which Potency is on record?
Answer: Its Potency is 3.98 µM (active).

Question: Which Potency does the source give for `S=C(Nc1cc(Cl)ccc1Oc1ccccc1)N1CCN(c2ccccn2)CC1` here?
Answer: The Potency was 17.8 µM (active).

Question: With `CCc1ccc(/C=C/C(=O)c2cc(Br)ccc(=O)c2O)cc1` as the molecule, how does the Potency read?
Answer: Its Potency is “inactive”.

Question: Which Potency does the source give for `O=C(COc1ccc(F)cc1)N/N=C/c1cccc2cccnc12` here?
Answer: Its Potency is 2.82 µM (active).

Question: Which activity change, negative = inhibition does the source give for `CCn1c(CCC(=O)Nc2nc3c(s2)CCCC3)nc2cc(S(=O)(=O)N(C)C)ccc21` here?
Answer: Its activity change, negative = inhibition is 4.42% [at 11.4 µM] (inactive).
